Source: PubChem BioAssay (NCI)
The panel holds about 83,000 compounds, 20% with a hit somewhere; the sample as a whole holds those more often.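 Plates (96-well) were seeded with cells, treated with compound at one concentration, and incubated for 48 hours before percent growth was determined.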 Values without a mark were called inactive. Calls of active or inactive are those of the source. The calls were made as follows: active = growth percent below 10; inactive = the rest.

Legend:
Experiment in all cases: NCI-60 one-dose screen, 48 h (100 = growth as untreated, 0 = no growth, -100 = all killed)
Conditions in all cases: 10 µM unless noted
DU-145 prostate = system: DU-145 prostate
K-562 leukemia = system: K-562 leukemia
MALME-3M melanoma = system: MALME-3M melanoma
MDA-MB-231 breast = system: MDA-MB-231 breast
RXF 393 renal = system: RXF 393 renal
SF-268 CNS = system: SF-268 CNS
SF-295 CNS = system: SF-295 CNS
SF-539 CNS = system: SF-539 CNS
UACC-257 melanoma = system: UACC-257 melanoma
M14 melanoma = system: M14 melanoma
HCT-15 colon = system: HCT-15 colon
HT29 colon = system: HT29 colon
SNB-75 CNS = system: SNB-75 CNS
SNB-19 CNS = system: SNB-19 CNS
U251 CNS = system: U251 CNS
PC-3 prostate = system: PC-3 prostate
SK-MEL-5 melanoma = system: SK-MEL-5 melanoma
UACC-62 melanoma = system: UACC-62 melanoma
LOX IMVI melanoma = system: LOX IMVI melanoma
SK-MEL-28 melanoma = system: SK-MEL-28 melanoma

| Structure (SMILES) | growth (DU-145 prostate) | growth (K-562 leukemia) | growth (MALME-3M melanoma) | growth (MDA-MB-231 breast) | growth (RXF 393 renal) | growth (SF-268 CNS) | growth (SF-295 CNS) | growth (SF-539 CNS) | growth (UACC-257 melanoma) | growth (M14 melanoma) | growth (HCT-15 colon) | growth (HT29 colon) | growth (SNB-75 CNS) | growth (SNB-19 CNS) [%] | growth (U251 CNS) | growth (PC-3 prostate) | growth (SK-MEL-5 melanoma) | growth (UACC-62 melanoma) | growth (LOX IMVI melanoma) | growth (SK-MEL-28 melanoma) |
| --- | --- | --- | --- | --- | --- | --- | --- | --- | --- | --- | --- | --- | --- | --- | --- | --- | --- | --- | --- | --- |
| COc1cc(C2NC(=O)c3ccccc3N2)ccc1OCCCCCOc1c(OC)cc(C2=NOC(c3cc(OC)c(OC)c(OC)c3)C2)cc1OC (stereo not given) | 118% | 59.7% | 53.9% | 82.5% | 104% | 67.4% | 24.9% | 83.2% | 44% | 84.3% | 73% | 94.2% | 101% | 80.2 | 84.2% | 36.8% | -2.4% (active) | 53.3% | 61% | 69.4% |
| CCOc1c(C#N)nnc2c(C#N)c(NC(=O)c3ccccc3)nn12 | 109% | 98.6% | 103% | 100% | 110% | 98.8% | 104% | 95.3% | 97% | 99.1% | 106% | 106% | 79.8% | 100 | 95.6% | 100% | 99.4% | 101% | 95.5% | 104% |
| COC(=O)[C@]12CC[C@@H](C)[C@H](C)[C@@H]1C1=CC[C@@H]3[C@@]4(C)C(C=O)=C[C@@](C)(COS(C)(=O)=O)[C@@H]4C(=O)C[C@@]3(C)[C@]1(C)CC2 | 41.2% | 21.3% | 83.6% | 37.2% | 73.8% | 40.2% | 37.3% | 65.7% | 52.6% | 36.8% | 21.4% | 26.9% | 38.7% | 41.7 | 26% | 12% | 63.8% | 38.6% | 35.7% | 74.2% |
| Fc1cnc(NC2CC2)nc1-c1cnc2ccc(N3CCOCC3)cn12 | 7.39% (active) | 10.9% | -33.7% (active) | 2.98% (active) | -47.1% (active) | 0.958% (active) | 3.46% (active) | -35% (active) | -7.35% (active) | -26% (active) | 1.15% (active) | 0.985% (active) | -42.9% (active) | 11.5 | 8.28% (active) | 5.58% (active) | -53.1% (active) | -80.6% (active) | 4.17% (active) | -4.09% (active) |
| CCN(CC)c1ccc(C(=O)c2ccc(N(CC)CC)cc2)cc1 | 20.2% | 14.7% | 67.2% | 18.4% | -36.5% (active) | 45.6% | 11% | 0.464% (active) | 76.2% | 0.748% (active) | 27.4% | 4.92% (active) | -11.9% (active) | 38.7 | 20.8% | 26.4% | 23.7% | 37.6% | 32.6% | 51.3% |
| N#Cc1c(-c2ccccn2)[nH]c(=S)[nH]c1=O | 105% | 97% | 108% | 117% | 110% | 101% | 99.1% | 97.3% | 109% | 97.6% | 96.7% | 96% | 105% | 126 | 99.8% | 103% | 106% | 118% | 104% | 112% |
| COc1ccc(-c2nc(SCCC(C)C)nc(N/N=C\c3ccccc3O)c2C#N)cc1 | 95.7% | 91.6% | 89.6% | 85.1% | 76.1% | 78% | 94.2% | 90.9% | 89.8% | 98.3% | 86.6% | 103% | 74.8% | 72.4 | 60.5% | 92.3% | 94.2% | 90% | 84.6% | 99.1% |
| N#Cc1c(N)nn(C(=O)c2ccc(NC(=O)c3ccccn3)cc2)c1-c1ccc(Cl)cc1 | 3.96% (active) | 34.2% | -17.5% (active) | 61.1% | 54% | -8.49% (active) | 54.9% | -27.8% (active) | 48% | 17.1% | 32.9% | 18.1% | 27.3% | 23.4 | -39.2% (active) | 15.5% | 25% | 43.1% | 30.5% | 70.4% |
| COc1ccc(Cl)cc1NC(=O)C(Br)C(Br)C(=O)O (stereo not given) | 97.2% | -27% (active) | 46.2% | 46.2% | 44.4% | 19.7% | 99.8% | 77.7% | 60.8% | 75.9% | 67.5% | 108% | 103% | 122 | 49.9% | 56.3% | -82.2% (active) | 7.23% (active) | -69.8% (active) | 60.1% |
| CCOC(=O)c1c(-c2ccc(Cl)cc2)c(C#N)c(=O)n(-c2ccccc2CC)c1N | 93.5% | 77.6% | 100% | 90.8% | 111% | 86.8% | 74.3% | 100% | 113% | 105% | 89.7% | 110% | 89.8% | 120 | 90% | 77.5% | 85.1% | 68.8% | 95% | 99.3% |
| COc1ccc(-c2cc(-c3cc(OC)c(OC)c(OC)c3)c(C#N)c(N3CCOCC3)n2)cc1O | 59% | 2.4% (active) | 126% | 49.8% | 41.3% | 49.6% | 41.6% | 37.9% | 90.3% | 67.5% | 23.5% | 108% | 30.1% | 52.3 | 51.1% | 38.9% | 60.8% | 89.9% | 13.7% | 60% |
| COc1cccc(-c2nn(-c3ccccc3)cc2-c2ccnc(NCCNC(=O)Nc3ccccc3)c2)c1 | 65.9% | 28.2% | 77.8% | 47.9% | 63.5% | 60.9% | 54.4% | 83.6% | 42.9% | 35.7% | 39.3% | 29.6% | 67.7% | 66.5 | 36.8% | 30.8% | 46.1% | 51.5% | 44.4% | 77.7% |
| COC(=O)[C@]12CC[C@@H](C)[C@H](C)[C@@H]1C1=CC[C@@H]3[C@@]4(C)C(C=O)=C[C@@](C)(COC(=O)/C=C/c5ccccc5)[C@@H]4[C@H](O)C[C@@]3(C)[C@]1(C)CC2 | -3.76% (active) | 9.93% (active) | -43.2% (active) | 0.0701% (active) | -40.6% (active) | 14.7% | 1.14% (active) | -10.7% (active) | -43.2% (active) | -43% (active) | 2.39% (active) | -22.9% (active) | 2.38% (active) | 49.4 | 2.16% (active) | 12% | -64.4% (active) | -29.7% (active) | -95.5% (active) | -12.5% (active) |
| O=c1[nH]nc(-c2ccccc2)c2c(-c3ccccc3)onc12 | 25.1% | 9.89% (active) | 37.2% | 50.3% | 12.3% | 42% | 35.7% | 0.0732% (active) | 71.2% | 45.4% | 32.2% | 22.2% | -5.82% (active) | 49.9 | 30.6% | 26.6% | 11% | 34% | 49.6% | 69.8% |
| O=c1c2c3c(sc2nc(N/N=C/c2ccc(Br)cc2)n1Cc1ccccc1)CCCC3 | 81.6% | 79.9% | 91.6% | 50.2% | 73.2% | 68.4% | 34.3% | 50% | 78.9% | 75.8% | 78.1% | 101% | 106% | 76.4 | 70.3% | 70.2% | 87.2% | 88.7% | 73% | 120% |
| COc1nc(N(C)O)nc(N(C)O)n1 | 23.5% | 20.3% | 58.6% | 49.1% | 58.5% | 30.9% | 60.6% | 20.1% | 39.6% | 15% | 23.9% | 46.3% | 74.5% | 31.8 | 27.2% | 42.9% | 13.1% | 11.5% | 14.8% | 53.2% |
